Source: the supplement of paper PMC10849652
Of roughly 7,900 targets only a part is listed; those with a hit were picked by preference. About 0.6% of all pairs of compound and target were hits.

How the values were obtained:
Assay in all cases: log2 fold change, soluble protein after heating vs DMSO (PISA); higher = thermal stabilisation; K562 cells, 10 uM, 30 min; active = over 0.2 and 3.5 SD of the protein, either way, in both replicates (recomputed)
[1] = compound: C1=CC=C(C=C1)[C@H](COC2=CC3=C(C=C2)NC(=O)N3)NC(=O)C4=CC=CN(C4=O)CC5=CC(=C(C=C5)F)F
Method in brief: (§1)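 K562 cells at 2×10^6 cells/mL were given 10 μM compound for 30 min. Aliquots then went through 3 min of heating across 48°C-58°C, were pooled, and were extracted in PBS with 0.5% NP-40 at 4°C, and the supernatant after 21,000xg for 90 min was quantified by TMTpro 16plex LC-MS/MS with channel sums equalised. Thermal stability relative to control samples, from duplicates, is given as log2 fold change.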

[2] = compound: CC1=C(SC2=C1C(=N[C@H](C3=NN=C(N32)C)CC(=O)N)C4=CC=C(C=C4)Cl)C
Method in brief: as §1

[3] = compound: CC1=C2C(=CC=C1)N=C(N(C2=O)C3=CC=CC=C3C)CN4C=NC5=C(N=CN=C54)N
Method in brief: as §1

[4] = compound: Cc1sc2c(c1C)C(c1ccc(Cl)cc1)=N[C@@H](CC(=O)OC(C)(C)C)c1nnc(C)n1-2
Method in brief: as §1

[5] = compound: c1ccc([C@@H]2C[C@H]2NC2CCNCC2)cc1
Method in brief: as §1

Measured: log2 fold change

TSG101 (UniProt Q99816)
Chain of UniProt Q99816 (Q99816 whole entry, looked up): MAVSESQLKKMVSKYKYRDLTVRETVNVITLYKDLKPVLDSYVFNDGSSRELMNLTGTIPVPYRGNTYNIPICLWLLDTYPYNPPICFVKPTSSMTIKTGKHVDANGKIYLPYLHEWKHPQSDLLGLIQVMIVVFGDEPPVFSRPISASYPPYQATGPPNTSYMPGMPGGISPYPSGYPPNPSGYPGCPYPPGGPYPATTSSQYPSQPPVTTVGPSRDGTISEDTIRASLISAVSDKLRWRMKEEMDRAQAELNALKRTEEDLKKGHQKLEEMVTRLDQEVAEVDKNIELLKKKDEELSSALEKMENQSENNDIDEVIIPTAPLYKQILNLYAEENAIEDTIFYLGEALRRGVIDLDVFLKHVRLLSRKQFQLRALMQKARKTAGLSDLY
inactive: [1] 0 | [2] 0.032 | [3] 0.074 | [4] -0.015 | [5] -0.016

VPS41 (UniProt P49754)
inactive: [1] -0.028 | [2] 0.06 | [3] 0.152 | [4] -0.017 | [5] -0.052

TRAM1 (UniProt Q15629)
inactive: [1] -0.167 | [2] -0.024 | [3] -0.008 | [4] 0.049 | [5] -0.018

WDHD1 (UniProt O75717)
inactive: [1] -0.014 | [2] 0.085 | [3] 0.121 | [4] 0.002 | [5] 0.015

XPO5 (UniProt Q9HAV4)
Chain of UniProt Q9HAV4 (Q9HAV4 whole entry, looked up): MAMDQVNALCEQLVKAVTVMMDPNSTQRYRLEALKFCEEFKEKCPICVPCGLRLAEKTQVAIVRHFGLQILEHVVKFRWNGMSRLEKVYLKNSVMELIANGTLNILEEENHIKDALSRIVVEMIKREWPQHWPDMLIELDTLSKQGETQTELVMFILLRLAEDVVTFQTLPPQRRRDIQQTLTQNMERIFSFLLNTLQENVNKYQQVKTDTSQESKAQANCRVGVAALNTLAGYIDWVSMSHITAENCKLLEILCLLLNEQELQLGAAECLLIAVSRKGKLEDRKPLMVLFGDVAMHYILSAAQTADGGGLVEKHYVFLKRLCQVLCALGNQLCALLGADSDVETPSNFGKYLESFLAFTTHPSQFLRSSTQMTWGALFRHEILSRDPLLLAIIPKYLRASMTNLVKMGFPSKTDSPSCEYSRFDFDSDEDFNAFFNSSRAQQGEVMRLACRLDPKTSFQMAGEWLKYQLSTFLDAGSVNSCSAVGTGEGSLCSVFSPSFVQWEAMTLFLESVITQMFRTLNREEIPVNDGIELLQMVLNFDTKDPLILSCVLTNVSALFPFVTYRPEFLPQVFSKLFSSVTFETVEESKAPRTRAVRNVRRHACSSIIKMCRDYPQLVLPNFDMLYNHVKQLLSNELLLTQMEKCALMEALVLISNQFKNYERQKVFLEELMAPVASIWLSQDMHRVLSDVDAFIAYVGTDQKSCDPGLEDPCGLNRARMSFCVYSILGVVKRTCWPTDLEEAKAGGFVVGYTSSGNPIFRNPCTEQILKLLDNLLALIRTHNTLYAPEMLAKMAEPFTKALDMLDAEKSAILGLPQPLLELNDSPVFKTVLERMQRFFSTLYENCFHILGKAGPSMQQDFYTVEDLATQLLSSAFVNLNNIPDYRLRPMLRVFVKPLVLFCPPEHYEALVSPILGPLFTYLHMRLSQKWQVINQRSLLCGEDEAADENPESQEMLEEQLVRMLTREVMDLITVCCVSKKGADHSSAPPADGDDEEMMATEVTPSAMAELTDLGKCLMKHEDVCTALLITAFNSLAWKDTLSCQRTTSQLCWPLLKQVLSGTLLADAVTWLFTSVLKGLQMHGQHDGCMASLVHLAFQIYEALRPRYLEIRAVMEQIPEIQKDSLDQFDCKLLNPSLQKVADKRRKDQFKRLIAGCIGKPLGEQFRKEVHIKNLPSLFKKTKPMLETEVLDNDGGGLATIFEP
inactive: [1] -0.037 | [2] 0.042 | [3] 0.02 | [4] -0.024 | [5] -0.01

TRAPPC8 (UniProt Q9Y2L5)
Chain of UniProt Q9Y2L5 (Q9Y2L5 whole entry, looked up): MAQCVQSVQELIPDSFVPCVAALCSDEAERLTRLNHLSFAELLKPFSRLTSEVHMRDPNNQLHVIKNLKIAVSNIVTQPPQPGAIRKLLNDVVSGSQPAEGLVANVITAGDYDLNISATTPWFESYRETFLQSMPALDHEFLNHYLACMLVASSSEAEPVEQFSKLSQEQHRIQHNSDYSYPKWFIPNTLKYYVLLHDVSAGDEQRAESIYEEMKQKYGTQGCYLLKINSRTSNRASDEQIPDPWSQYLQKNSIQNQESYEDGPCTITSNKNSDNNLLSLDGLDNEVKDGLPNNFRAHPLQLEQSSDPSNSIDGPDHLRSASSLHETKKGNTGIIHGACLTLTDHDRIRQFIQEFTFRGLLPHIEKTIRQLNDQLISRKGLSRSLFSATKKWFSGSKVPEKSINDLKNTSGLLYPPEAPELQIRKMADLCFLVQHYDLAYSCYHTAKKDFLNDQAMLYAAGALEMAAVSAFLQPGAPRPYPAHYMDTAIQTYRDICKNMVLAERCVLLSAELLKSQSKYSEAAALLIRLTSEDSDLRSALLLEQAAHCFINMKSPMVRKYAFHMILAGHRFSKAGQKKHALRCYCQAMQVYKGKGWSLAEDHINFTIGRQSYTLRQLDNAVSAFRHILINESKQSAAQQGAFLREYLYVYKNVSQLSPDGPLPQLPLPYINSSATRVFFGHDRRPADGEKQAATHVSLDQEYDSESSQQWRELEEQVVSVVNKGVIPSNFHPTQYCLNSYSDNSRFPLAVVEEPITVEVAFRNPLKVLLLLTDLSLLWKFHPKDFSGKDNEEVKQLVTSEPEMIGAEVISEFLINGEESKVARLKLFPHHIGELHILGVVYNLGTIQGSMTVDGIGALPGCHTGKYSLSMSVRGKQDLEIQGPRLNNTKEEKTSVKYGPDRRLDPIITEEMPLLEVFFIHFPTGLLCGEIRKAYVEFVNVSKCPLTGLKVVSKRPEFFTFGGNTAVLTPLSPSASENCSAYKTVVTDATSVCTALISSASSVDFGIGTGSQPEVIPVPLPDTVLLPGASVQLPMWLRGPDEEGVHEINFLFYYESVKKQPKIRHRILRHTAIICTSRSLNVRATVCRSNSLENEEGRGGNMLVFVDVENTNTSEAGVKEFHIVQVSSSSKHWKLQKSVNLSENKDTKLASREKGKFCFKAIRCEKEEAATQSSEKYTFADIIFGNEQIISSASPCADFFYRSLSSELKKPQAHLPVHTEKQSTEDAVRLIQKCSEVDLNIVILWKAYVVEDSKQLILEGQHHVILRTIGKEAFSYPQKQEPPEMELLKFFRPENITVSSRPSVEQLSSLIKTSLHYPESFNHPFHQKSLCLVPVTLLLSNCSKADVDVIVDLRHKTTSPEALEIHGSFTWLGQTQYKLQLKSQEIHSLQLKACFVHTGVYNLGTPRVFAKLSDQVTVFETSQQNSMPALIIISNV
inactive: [1] -0.01 | [2] 0.05 | [3] 0.046 | [4] 0.012 | [5] -0.018

TXNRD1 (UniProt Q16881)
Chain of UniProt Q16881 (Q16881 whole entry, looked up): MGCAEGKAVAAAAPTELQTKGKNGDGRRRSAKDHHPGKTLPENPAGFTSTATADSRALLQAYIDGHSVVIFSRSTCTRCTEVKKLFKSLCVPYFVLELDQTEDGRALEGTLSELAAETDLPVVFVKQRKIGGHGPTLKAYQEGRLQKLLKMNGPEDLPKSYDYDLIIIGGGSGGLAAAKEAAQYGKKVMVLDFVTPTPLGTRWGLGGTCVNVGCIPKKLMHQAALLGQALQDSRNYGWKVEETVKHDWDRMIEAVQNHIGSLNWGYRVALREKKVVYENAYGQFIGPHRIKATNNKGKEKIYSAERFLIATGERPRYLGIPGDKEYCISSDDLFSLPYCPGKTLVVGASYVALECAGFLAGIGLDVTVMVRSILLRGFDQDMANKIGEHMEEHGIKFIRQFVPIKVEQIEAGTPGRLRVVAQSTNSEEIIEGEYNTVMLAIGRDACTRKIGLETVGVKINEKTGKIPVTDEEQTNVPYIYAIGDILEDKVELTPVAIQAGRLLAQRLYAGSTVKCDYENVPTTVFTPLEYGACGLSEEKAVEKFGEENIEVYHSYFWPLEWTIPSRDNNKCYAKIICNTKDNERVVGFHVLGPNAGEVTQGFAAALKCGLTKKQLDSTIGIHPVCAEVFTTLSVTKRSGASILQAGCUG
inactive: [1] -0.066 | [2] 0.086 | [3] 0.023 | [4] -0.031 | [5] -0.032

TMEM63B (UniProt Q5T3F8)
inactive: [1] 0.059 | [2] -0.005 | [3] -0.099 | [4] -0.036 | [5] -0.04

TMEM189-UBE2V1 (UniProt I3L0A0)
inactive: [1] -0.047 | [2] 0.02 | [3] 0.102 | [4] -0.02 | [5] 0.048

UBAP1 isoform 4 (UniProt Q9NZ09)
Chain of UniProt Q9NZ09 (Q9NZ09 whole entry, looked up): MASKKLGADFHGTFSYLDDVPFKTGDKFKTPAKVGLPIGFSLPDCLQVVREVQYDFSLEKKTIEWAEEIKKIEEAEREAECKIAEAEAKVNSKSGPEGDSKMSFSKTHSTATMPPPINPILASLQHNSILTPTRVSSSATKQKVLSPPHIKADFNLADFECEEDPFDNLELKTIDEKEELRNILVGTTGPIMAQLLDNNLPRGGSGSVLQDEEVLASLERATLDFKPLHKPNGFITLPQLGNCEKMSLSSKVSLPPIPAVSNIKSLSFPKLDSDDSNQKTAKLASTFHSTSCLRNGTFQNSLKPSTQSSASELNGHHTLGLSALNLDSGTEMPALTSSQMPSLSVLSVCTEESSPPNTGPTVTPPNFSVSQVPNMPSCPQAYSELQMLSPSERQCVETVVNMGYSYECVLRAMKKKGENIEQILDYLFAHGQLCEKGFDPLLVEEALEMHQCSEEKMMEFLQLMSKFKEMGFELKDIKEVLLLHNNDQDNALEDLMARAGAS
inactive: [1] 0.021 | [2] 0.005 | [3] 0.129 | [4] -0.171 | [5] -0.072

TNPO3 (UniProt Q9Y5L0)
Chain of UniProt Q9Y5L0 (Q9Y5L0 whole entry, looked up): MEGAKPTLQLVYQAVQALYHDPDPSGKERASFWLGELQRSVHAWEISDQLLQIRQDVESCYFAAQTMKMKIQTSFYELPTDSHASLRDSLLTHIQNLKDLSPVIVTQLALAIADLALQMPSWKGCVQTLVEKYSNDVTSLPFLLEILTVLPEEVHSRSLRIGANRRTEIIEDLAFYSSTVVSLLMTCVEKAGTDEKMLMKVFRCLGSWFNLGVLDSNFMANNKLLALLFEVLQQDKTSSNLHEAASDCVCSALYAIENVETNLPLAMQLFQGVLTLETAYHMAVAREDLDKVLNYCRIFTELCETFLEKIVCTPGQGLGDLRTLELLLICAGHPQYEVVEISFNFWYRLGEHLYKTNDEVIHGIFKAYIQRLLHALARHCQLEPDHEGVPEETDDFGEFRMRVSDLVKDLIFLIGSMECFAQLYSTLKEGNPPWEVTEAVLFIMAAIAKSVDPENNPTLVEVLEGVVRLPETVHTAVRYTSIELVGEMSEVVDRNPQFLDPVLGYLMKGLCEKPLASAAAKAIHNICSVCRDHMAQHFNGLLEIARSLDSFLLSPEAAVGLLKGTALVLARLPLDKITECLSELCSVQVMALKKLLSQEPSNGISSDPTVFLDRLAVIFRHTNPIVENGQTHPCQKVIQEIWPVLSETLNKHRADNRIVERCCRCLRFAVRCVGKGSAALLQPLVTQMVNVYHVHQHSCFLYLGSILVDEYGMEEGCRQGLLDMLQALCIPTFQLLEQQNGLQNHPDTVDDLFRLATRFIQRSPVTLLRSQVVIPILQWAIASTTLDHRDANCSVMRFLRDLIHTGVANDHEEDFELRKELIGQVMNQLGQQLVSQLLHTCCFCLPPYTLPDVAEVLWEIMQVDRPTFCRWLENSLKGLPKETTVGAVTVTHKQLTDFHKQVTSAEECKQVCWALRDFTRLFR
inactive: [1] -0.035 | [2] 0.063 | [3] 0.014 | [4] -0.022 | [5] -0.007

UBA6
inactive: [1] -0.018 | [2] 0 | [3] 0.06 | [4] 0.001 | [5] -0.002
